Inconclusive results are not listed. Active and inactive are the calls of the source. Unless noted, the call rests on the fitted dose curve; in most records, active means well fitted curve in the direction sought with a large enough effect in the repeat runs; inconclusive means weak or mixed curves; inactive means no such curve, though single readings can be large; an effect the other way counts as inactive or inconclusive.
Tests used:
[1] = qHTS assay for small molecule agonists of the p53 signaling pathway (AID 651631; calls by dose curve; further: nearly all actives have a fitted effect of over 15% in size)
How it was run: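 Quantitative high-throughput format: 4,000 p53RE-bla HCT-116 cells/well, 5 h pre-incubation, 16 h compound exposure at 37 °C, 2 h room-temperature substrate step, fluorescence intensity measured.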

[2] = qHTS assay for small molecules that induce genotoxicity in human embryonic kidney cells expressing luciferase-tagged ATAD5 (AID 651632); further: nearly all actives have a fitted effect of over 15% in size
How it was run: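 Test compounds were delivered by pin tool onto HEK293T reporter cells (2,000/well) expressing ATAD5 fused to luciferase. After 16 hr at 37C, 5% CO2, Amplite was added for 30 min at room temperature and luminescence was measured.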

[3] = qHTS assay for small molecule agonists of the p53 signaling pathway - cell viability (AID 651633; calls by dose curve;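 further: p53RE-bla HCT reporter cells with a stable beta-lactamase p53 reporter; series mostly up to about 83 µM; nearly all actives have a fitted effect of over 30% in size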)
How it was run: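 p53RE-bla cells were treated with compound for 16 hours at 37 C. Cytotoxicity was then measured as CellTiter-Glo luminescence after 30 min at room temperature.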

[4] = qHTS assay for small molecules that induce genotoxicity in human embryonic kidney cells expressing luciferase-tagged ATAD5 - cell viability (AID 651634; calls by dose curve; further: nearly all actives have a fitted effect of over 25% in size)
How it was run: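 Quantitative high-throughput format. HEK293T cells expressing ATAD5 fused to luciferase were plated at 2,000 cells/well and treated 15.5 hr with compound versus DMSO. Viability was determined by fluorescent live-cell protease substrate, 30 min at 37C.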

[5] = qHTS assay for small molecule disruptors of the mitochondrial membrane potential - cell viability (AID 720634; calls by dose curve;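 further: human HepG2 liver cancer cells; series mostly up to about 83 µM; nearly all actives have a fitted effect of over 20% in size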)
How it was run: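 Same-well counter-screen: following the MMP dye addition, CellTiter-Glo was added to 1 hr compound-treated HepG2 cells and luminescence read after 30 min at room temperature.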

[6] = qHTS assay to test for compound auto fluorescence at 590 nm (red) in HepG2 cells (AID 720674)
How it was run: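 HepG2 cells, 2,000 per well in MEM with 10% FBS, attached overnight at 37 C, then got 23 nL compound or DMSO. After 1 hr at 37 C, 5% CO2, red fluorescence was read at 540/590 nm against Rose Bengal sodium as reference.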

[7] = qHTS assay to test for compound auto fluorescence at 535 nm (green) in HepG2 cells (AID 720675)
[8] = qHTS assay to test for compound auto fluorescence at 460 nm (blue) in HEK293 cells (AID 720678)
How it was run: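 Intrinsic compound fluorescence is recorded in live HEK293 cultures after overnight incubation at 37C, 5% CO2, using excitation 405 nm and emission 460 nm. Values are referenced to triamterene.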

[9] = qHTS assay to test for compound auto fluorescence at 590 nm (red) in HEK293 cells (AID 720679)
How it was run: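 Red autofluorescence, HEK293 cells: 2,000 cells/well; attach 4-5 hr 37C; add 23 nL cpd or DMSO; incubate o/n 37C 5% CO2; read Ex540/Em590; Rose Bengal sodium reference.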

[10] = qHTS assay to test for compound auto fluorescence at 535 nm (green) in HEK293 cells (AID 720680)
[11] = qHTS assay to test for compound auto fluorescence at 460 nm (blue) in HEK293 cell free culture (AID 720681)
How it was run: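 Compounds were added to cell-free DMEM with 10% FBS and fluorescence read directly. The blue channel used 405 nm excitation and 460 nm emission, with triamterene as the reference fluorophore.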

[12] = qHTS assay to test for compound auto fluorescence at 535 nm (green) in HEK293 cell free culture (AID 720682)
How it was run: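 Measurement is a direct plate read of green fluorescence (485 nm in, 535 nm out) after compound addition to serum-supplemented DMEM lacking cells, with fluorescein used to express intensities.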

[13] = qHTS assay to test for compound auto fluorescence at 590 nm (red) in HEK293 cell free culture (AID 720683)
How it was run: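 Cell-free wells of DMEM with 10% FBS received compound, and intrinsic fluorescence was read at excitation/emission 540/590 nm. Values expressed as equivalence to Rose Bengal sodium.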

[14] = qHTS assay to test for compound auto fluorescence at 535 nm (green) in HepG2 cell free culture (AID 720686)
[15] = qHTS assay to test for compound auto fluorescence at 460 nm (blue) in HepG2 cells (AID 720687)
How it was run: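 HepG2 cells in MEM with 10% FBS, attached overnight at 37 C, were exposed to compound or DMSO for 1 hr at 37 C, 5% CO2. Blue fluorescence was read at 405/460 nm, with triamterene as reference fluorophore.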

[16] = qHTS assay to test for compound auto fluorescence at 590 nm (red) in HepG2 cell free culture (AID 720684)
How it was run: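 Auto fluorescence equivalency versus Rose Bengal sodium, red channel Ex/Em 540/590 nm; compounds in cell-free MEM/10% FBS; DMSO vehicle control.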

[17] = qHTS assay to test for compound auto fluorescence at 460 nm (blue) in HepG2 cell free culture (AID 720685)
How it was run: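 Cell-free plates of MEM plus 10% FBS received 23 nL compound or DMSO vehicle; blue-channel (405/460 nm) intensity scored against triamterene as reference fluorophore.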

[18] = target: Glucocorticoid receptor (Homo sapiens) (UniProt P04150); assay: qHTS assay to identify small molecule agonists of the glucocorticoid receptor (GR) signaling pathway (AID 720691; active means well fitted activation curve with a large enough effect in the signal ratio in the repeat runs, not every such curve was filed as active; the % refers to the signal ratio)
Sequence of Glucocorticoid receptor (Homo sapiens) (P04150 whole entry, looked up): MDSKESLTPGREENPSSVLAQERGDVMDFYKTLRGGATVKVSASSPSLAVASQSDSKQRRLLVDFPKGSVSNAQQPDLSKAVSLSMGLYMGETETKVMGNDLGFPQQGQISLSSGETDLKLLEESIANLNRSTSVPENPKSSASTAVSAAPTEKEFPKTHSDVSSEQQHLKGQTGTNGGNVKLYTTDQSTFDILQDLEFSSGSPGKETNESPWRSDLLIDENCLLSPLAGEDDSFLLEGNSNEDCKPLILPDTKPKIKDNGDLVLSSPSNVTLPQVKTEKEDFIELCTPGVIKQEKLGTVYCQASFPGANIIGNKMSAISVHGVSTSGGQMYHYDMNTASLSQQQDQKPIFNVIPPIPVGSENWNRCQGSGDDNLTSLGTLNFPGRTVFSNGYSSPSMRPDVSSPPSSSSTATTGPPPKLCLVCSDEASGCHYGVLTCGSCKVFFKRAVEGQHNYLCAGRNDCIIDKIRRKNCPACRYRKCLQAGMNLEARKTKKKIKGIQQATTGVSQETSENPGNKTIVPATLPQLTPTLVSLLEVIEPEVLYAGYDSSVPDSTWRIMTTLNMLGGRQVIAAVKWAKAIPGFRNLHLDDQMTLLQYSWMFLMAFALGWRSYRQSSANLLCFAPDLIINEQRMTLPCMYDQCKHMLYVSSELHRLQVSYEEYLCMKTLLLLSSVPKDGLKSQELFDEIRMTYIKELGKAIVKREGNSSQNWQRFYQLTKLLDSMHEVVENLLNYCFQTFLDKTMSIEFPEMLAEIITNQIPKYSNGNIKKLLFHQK
How it was run: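 A HeLa cervical cancer line expressing GR and a glucocorticoid response element-driven beta-lactamase gene is treated with compounds for 18 h; LiveBLAzer B/G FRET substrate is then applied and fluorescence read.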

[19] = target: Glucocorticoid receptor (Homo sapiens) (UniProt P04150); assay: qHTS assay to identify small molecule antagonists of the glucocorticoid receptor (GR) signaling pathway (AID 720692; active means well fitted inhibition curve with a large enough effect in the signal ratio in the repeat runs, not every such curve was filed as active; the % refers to the signal ratio)
How it was run: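 GRE-bla HeLa line, dex-stimulated (5 nM final). Compound exposure 18 h, 37 C. Beta-lactamase FRET read after 2 h RT substrate.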
On the % scale 0 is the no-effect control and ±100 the full control effect.

O=C(O)C(F)(F)C(F)(F)C(F)(F)C(F)(F)C(F)(F)C(F)(F)F
inactive: Potency [1] | outcome [2] | Potency [3] | Potency [4] | Potency [5] | outcome [6] | outcome [7] | outcome [8] | outcome [9] | outcome [10] | outcome [11] | outcome [12] | outcome [13] | outcome [14] | outcome [15]

NC(=O)CS(=O)C(c1ccccc1)c1ccccc1 (stereo not drawn)
inactive: Potency [1] | outcome [2] | Potency [3] | Potency [4] | Potency [5] | outcome [6] | outcome [7] | outcome [8] | outcome [9] | outcome [10] | outcome [11] | outcome [12] | outcome [13] | outcome [16] | outcome [17] | outcome [14] | outcome [15] | Potency [18] | Potency [19]

CCSC(=O)Cl
inactive: Potency [1] | outcome [2] | Potency [3] | Potency [4] | Potency [5] | outcome [6] | outcome [7] | outcome [8] | outcome [9] | outcome [10] | outcome [11] | outcome [12] | outcome [13] | outcome [17] | outcome [14] | outcome [15] | Potency [18] | Potency [19]

CNC(=O)Oc1ccccc1C(C)C
inactive: Potency [1] | outcome [2] | Potency [3] | Potency [4] | Potency [5] | outcome [6] | outcome [7] | outcome [8] | outcome [9] | outcome [10] | outcome [11] | outcome [13] | outcome [16] | outcome [14] | outcome [15] | Potency [18] | Potency [19]

CCNc1nc(NCC)nc(SC)n1
inactive: Potency [1] | outcome [2] | Potency [3] | Potency [4] | Potency [5] | outcome [6] | outcome [7] | outcome [8] | outcome [9] | outcome [10] | outcome [11] | outcome [12] | outcome [13] | outcome [16] | outcome [17] | outcome [14] | outcome [15] | Potency [18] | Potency [19]

CNC(=O)NC(O)C(Cl)(Cl)Cl (stereo not drawn)
inactive: Potency [1] | outcome [2] | Potency [3] | Potency [4] | Potency [5] | outcome [6] | outcome [7] | outcome [8] | outcome [9] | outcome [10] | outcome [11] | outcome [12] | outcome [13] | outcome [17] | outcome [14] | outcome [15]

Cl/C=C/CCl
inactive: Potency [1] | outcome [2] | Potency [3] | Potency [4] | Potency [5] | outcome [6] | outcome [7] | outcome [8] | outcome [9] | outcome [10] | outcome [11] | outcome [12] | outcome [13] | outcome [16] | outcome [14] | outcome [15] | Potency [18]

O=C(Cl)C(Cl)(Cl)Cl
inactive: Potency [1] | outcome [2] | Potency [3] | Potency [4] | Potency [5] | outcome [6] | outcome [7] | outcome [8] | outcome [9] | outcome [10] | outcome [12] | outcome [13] | outcome [16] | outcome [17] | outcome [14] | outcome [15] | Potency [18]

CN(C)C(=O)Oc1cc(OC(=O)N(C)C)cc(C(O)CNC(C)(C)C)c1 (stereo not drawn)
inactive: Potency [1] | outcome [2] | Potency [3] | Potency [4] | Potency [5] | fluorescence, relative to Rose Bengal [6] 0.42% [at 18.6 µM] | fluorescence, % of fluorescein control [7] 0.0476% [at 18.6 µM] | fluorescence, % of triamterene [8] 0.0042% [at 18.6 µM] | fluorescence, % of fluorescent control [9] 0.104% [at 18.6 µM] | fluorescence, % of fluorescein [10] 0.102% [at 18.6 µM] | fluorescence, % of fluorescent control [11] 0.0217% [at 18.6 µM] | activity change [12] -0.0374% [at 18.6 µM] | fluorescence, % of fluorescent control [13] -0.0016% [at 18.6 µM] | fluorescence, % of Rose Bengal [16] -0.0966% [at 18.6 µM] | fluorescence, % of fluorescent control [17] 0.0484% [at 18.6 µM] | fluorescence, % of fluorescein control [14] -0.0661% [at 18.6 µM] | fluorescence, % of fluorescent control [15] 0.0969% [at 18.6 µM] | Potency [18]

S=C=S
inactive: Potency [1] | outcome [2] | Potency [3] | Potency [4] | Potency [5] | outcome [6] | outcome [7] | outcome [8] | outcome [9] | outcome [10] | outcome [11] | outcome [12] | outcome [13] | outcome [17] | outcome [14] | outcome [15] | Potency [18] | Potency [19]

NC(=O)OCCCc1ccccc1
inactive: Potency [1] | outcome [2] | Potency [3] | Potency [4] | Potency [5] | outcome [6] | outcome [7] | outcome [8] | outcome [9] | outcome [10] | outcome [12] | outcome [13] | outcome [16] | outcome [17] | outcome [14] | outcome [15] | Potency [18]

CCN(CCO)CCO
inactive: Potency [1] | outcome [2] | Potency [3] | Potency [4] | Potency [5] | outcome [6] | outcome [7] | outcome [8] | outcome [9] | outcome [10] | outcome [12] | outcome [13] | outcome [16] | outcome [17] | outcome [14] | outcome [15] | Potency [18]

O=CCCl
inactive: Potency [1] | outcome [2] | Potency [3] | Potency [4] | Potency [5] | outcome [6] | outcome [7] | outcome [8] | outcome [9] | outcome [10] | outcome [11] | outcome [13] | outcome [16] | outcome [17] | outcome [14] | outcome [15] | Potency [18] | Potency [19]

O=C1CCCCC1Cl (stereo not drawn)
inactive: Potency [1] | outcome [2] | Potency [3] | Potency [4] | Potency [5] | outcome [6] | outcome [7] | outcome [9] | outcome [10] | outcome [11] | outcome [12] | outcome [13] | outcome [16] | outcome [17] | outcome [14] | outcome [15] | Potency [18]

CCOC(=O)C(SP(=S)(OC)OC)c1ccccc1 (stereo not drawn)
inactive: Potency [1] | outcome [2] | Potency [3] | Potency [4] | Potency [5] | outcome [6] | outcome [7] | outcome [8] | outcome [9] | outcome [10] | outcome [12] | outcome [13] | outcome [16] | outcome [17] | outcome [14] | outcome [15] | Potency [18]

CN(CCO)CCO
inactive: Potency [1] | outcome [2] | Potency [3] | Potency [4] | Potency [5] | outcome [6] | outcome [7] | outcome [8] | outcome [9] | outcome [10] | outcome [11] | outcome [12] | outcome [13] | outcome [16] | outcome [17] | outcome [14] | outcome [15] | Potency [18]

— PubChem BioAssay (Tox21)
